PubChem BioAssay (EPA / NIEHS)
“And” between values parts separate entries of the source, which are not always exact repeats. Equal entries are not always repeated. The source made the active and inactive calls. How the source made its calls: active means hit-call score of the fitted dose curve at least 0.9, where 1 is the maximum; inactive means score below 0.9.

What follows are compounds tested on Intercellular Adhesion Molecule 1 (ICAM1), ICAM1 (gene 3383) (assay: BSK_KF3CT_ICAM1: BioMAP Diversity Plus: KF3CT Assay for Intercellular Adhesion Molecule 1 (ICAM1) Biomarker Activity (AID 2283067)). Details: primary human keratinocytes with fibroblasts; actives raise or lower the signal.
Protocol: BSK_KF3CT is a cell-based, multiplexed-readout assay that uses keratinocytes and foreskin fibroblasts, a human skin primary cell co-culture, with measurements taken at 24 hours after chemical dosing in a 96-well plate.BSK_KF3CT_ICAM1 is an assay component measured in the BSK_KF3CT assay. It measures ICAM-1 antibody related to regulation of gene expression using ELISA technology.Data from the assay component BSK_KF3CT_ICAM1 was analyzed into 1 assay endpoint. This assay endpoint, BSK_KF3CT_ICAM1, was analyzed with bidirectional fitting relative to DMSO as the negative control and baseline of activity. Using a type of binding reporter, gain or loss-of-signal activity can be used to understand changes in the signaling as they relate to the gene ICAM1. Furthermore, this assay endpoint can be referred to as a primary readout, because this assay has produced multiple assay endpoints where this one serves a signaling function. To generalize the intended target to other relatable targets, this assay endpoint is annotated to the cell adhesion molecules intended target family, where the subfamily is Immunoglobulin CAM.
The levels of cell surface (or secreted, indicated by the prefix "s") biomarker endpoints were measured by ELISA. Overt cytotoxicity to cells in confluent adherent cultures (all systems other than the BT system) was assessed by measuring total protein levels using sulforhodamine B (SRB) staining in parallel cultures at the time of biomarker measurements, indicated as SRB endpoints. For proliferation assays for adherent cell types, individual cell types are cultured at sub-confluence and relative cell numbers quantified by SRB staining at time points optimized for each system (48 h: 3C and CASM3C systems; 72 h: BT and HDF3CGF systems; 96 h: SAg system). SRB was performed by staining cells with 0.1% SRB after fixation with 10% TCA and reading wells at 560 nm.Viability and proliferation of PBMC (T cells) was quantified by Alamar Blue reduction for the SAg and BT systems. For PBMC viability (referred to as PBMC Cytotoxicity within the assay endpoint names), cells were plated (75,000/well in a 96-well plate) and then chemical samples added for 1 h before addition of activators, SEB and TSST-1 (20 ng/mL final concentration each). Cells were incubated for 90 h. Then, Alamar Blue (20 uL/well) (Invitrogen, Cat DAL1100) was added for 6 h, and the plates were read with a fluorescence microplate reader at 546/580 nm (excitation/emission). For PBMC proliferation, cells were plated and activated as above but incubated for only 16 h prior to addition of Alamar Blue. Plates were read after 6 h.

| Structure (SMILES) | outcome | AC50 |
| --- | --- | --- |
| CCN(CC)c1ccc2c(C)cc(=O)oc2c1 | inactive | – |
| OCCCC(F)(F)C(F)(F)C(F)(F)C(F)(F)C(F)(F)C(F)(F)C(F)(F)F | – | 28.3 µM (active) and 47.3 µM (active) |
| CCCCCCCCCCCCCCCC[N+](C)(C)Cc1ccccc1 | – | 6.06 µM (active) |
| Nc1ccc([N+](=O)[O-])cc1O | inactive | – |
| NC(=O)C(F)(F)C(F)(F)C(F)(F)C(F)(F)F | inactive | – |
| C=C(C)C(=O)OCC(F)(F)C(F)(F)C(F)(F)C(F)(F)C(F)(F)C(F)(F)C(F)(F)F | inactive | – |
| OCC(F)(F)C(F)(F)C(F)(F)C(F)(F)C(F)(F)C(F)F | inactive | – |
| O=C(O)C(F)(F)C(F)(F)C(F)F | inactive | – |
| O=C(O)C(F)(F)C(F)(F)C(F)(F)C(F)(F)C(F)(F)C(F)(F)C(F)(F)C(F)(F)C(F)(F)C(F)F | inactive | – |
| O=S(=O)(O)C(F)(F)C(F)(F)C(F)(F)C(F)(F)C(F)(F)C(F)(F)C(F)(F)F | inactive | – |
| OCC(F)(F)C(F)(F)C(F)(F)F | inactive | – |
| FC(F)(F)C(F)(F)C(F)(F)C(F)(F)C(F)(F)CCI | inactive | – |
| FC(F)(F)C(F)(F)C(F)(F)C(F)(F)C(F)(F)C(F)(F)C(F)(F)C(F)(F)CCS | inactive | – |
| O=S(=O)(OCC(F)F)C(F)(F)F | inactive | – |
| C=C(C)C(=O)OCC(F)(F)C(F)(F)C(F)(F)F | inactive | – |
| CC(C)(C)C(=O)CC(=O)C(F)(F)C(F)(F)C(F)(F)F | inactive | – |
| FC(F)(F)C(F)(F)C(F)(F)C(F)(F)C(F)(F)C(F)(F)CC1CO1 (stereo not given) | inactive | – |
| FC(F)(F)C(F)(F)C(F)(F)CI | inactive | – |
| FC(F)(F)C(F)(F)C(F)(F)C(F)(F)C(F)(F)C(F)(F)C(F)(F)I | inactive | – |
| FC(F)(F)C(F)(F)C(F)(F)C(F)(F)C(F)(F)C(F)(F)C(F)(F)C(F)(F)F | inactive | – |

| Structure (SMILES) | outcome | AC50 |
| --- | --- | --- |
| CCCCC(CC)COP(=O)(O)OCC(CC)CCCC (stereo not given) | inactive | – |
| O=C(O)C(F)(F)C(F)(F)OC(F)(F)F | inactive | – |
| O=C(O)C(F)(OC(F)(F)C(F)(OC(F)(F)C(F)(OC(F)(F)C(F)(F)C(F)(F)F)C(F)(F)F)C(F)(F)F)C(F)(F)F (stereo not given) | inactive | – |
| CS(C)(=O)=O | inactive | – |
| CCCCCCC(C)OC(=O)CCCCC(=O)OC(C)CCCCCC (stereo not given) | inactive | – |
| OCC(F)(F)C(F)(F)C(F)(F)C(F)F | inactive | – |
| OCCCC(F)(F)C(F)(F)C(F)(F)F | inactive | – |
| O=P(O)(O)OCCC(F)(F)C(F)(F)C(F)(F)C(F)(F)C(F)(F)C(F)(F)F | inactive | – |
| C=CC(F)(F)C(F)(F)C(F)(F)C(F)(F)C(F)(F)C(F)(F)C(F)(F)C(F)(F)F | inactive | – |
| FC(F)(F)C(F)(F)C(F)(F)C(F)(F)C(F)(F)C(F)(F)CCS | inactive | – |
| CCc1c(Br)c(Br)c(Br)c(Br)c1Br | inactive | – |
| FC(F)(F)C(F)(F)CNCC(F)(F)C(F)(F)F | inactive | – |
| Oc1ccc(Nc2ccccc2)cc1 | inactive | – |
| O[Si](c1ccccc1)(c1ccccc1)c1ccccc1 | inactive | – |
| CCO[Si](CCC(F)(F)C(F)(F)C(F)(F)C(F)(F)C(F)(F)C(F)(F)F)(OCC)OCC | inactive | – |
| O=C(O)C(F)(F)C(F)(F)C(F)(F)C(F)(F)F | inactive | – |
| FC1CC(F)(F)C(F)(F)C1(F)F (stereo not given) | inactive | – |
| CCCCOCCOCCOC(=O)CCCCC(=O)OCCOCCOCCCC | inactive | – |
| Cc1ccc(S(=O)(=O)OCC(F)(F)C(F)(F)C(F)(F)C(F)(F)C(F)(F)C(F)F)cc1 | inactive | – |
| OCC(F)(F)C(F)(F)C(F)(F)C(F)(F)C(F)(F)C(F)(F)F | inactive | – |
